# According to PMC11006913:
# Positions count from the first letter of the chain named.
# Key:
# Test in all cases: PBM; 200 nM protein, PBS
# Conditions in all cases: dsDNA, one strand shown
# PROP1 [1] = biological target: PROP1 (Homo sapiens, UniProt O75360 56-141)
# PROP1 [2] = biological target: PROP1 (Homo sapiens, UniProt O75360 56-141, R99H)
# PROP1 [3] = biological target: PROP1 (Homo sapiens, UniProt O75360 56-141, F88S)
# ALX3 [4] = biological target: ALX3 (Homo sapiens, UniProt O95076 139-225)
# ALX3 [5] = biological target: ALX3 (Homo sapiens, UniProt O95076 139-225, L168Q)
# ALX3 [6] = biological target: ALX3 (Homo sapiens, UniProt O95076 139-225, L168V)
# HOXA7 [7] = biological target: HOXA7 (Homo sapiens, UniProt P31268 116-202)
# HOXA7 [8] = biological target: HOXA7 (Homo sapiens, UniProt P31268 116-202, W177C)
# HOXC10 [9] = biological target: HOXC10 (Homo sapiens, UniProt Q9NYD6 254-340)
# NKX2-6 [10] = biological target: T1, NKX2-6 (Homo sapiens, UniProt A6NCS4 118-204, R150C)
# T1 sequence: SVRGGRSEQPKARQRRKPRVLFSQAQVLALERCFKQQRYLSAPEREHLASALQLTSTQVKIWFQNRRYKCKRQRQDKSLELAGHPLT
# HOXC10 [11] = biological target: HOXC10 (Homo sapiens, UniProt Q9NYD6 254-340, K271E)
# HOXA4 [12] = biological target: HOXA4 (Homo sapiens, UniProt Q00056 201-287, W262R)
# HOXA4 [13] = biological target: HOXA4 (Homo sapiens, UniProt Q00056 201-287, R217L)
# HOXA4 [14] = biological target: HOXA4 (Homo sapiens, UniProt Q00056 201-287)
# HOXA4 [15] = biological target: HOXA4 (Homo sapiens, UniProt Q00056 201-287, W262F)
# NKX2-6 [16] = biological target: T2, NKX2-6 (Homo sapiens, UniProt A6NCS4 118-204)
# T2 sequence: T1 sequence with C33R
# NKX2-6 [17] = biological target: T3, NKX2-6 (Homo sapiens, UniProt A6NCS4 118-204, F151L)
# T3 sequence: T1 sequence with C33R, F34L
# Sequence of ALX3 (Homo sapiens, UniProt O95076 139-225) (O95076 139-225): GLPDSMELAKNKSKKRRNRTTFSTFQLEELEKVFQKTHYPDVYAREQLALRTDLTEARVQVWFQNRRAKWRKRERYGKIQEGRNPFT
# Sequence of PROP1 (Homo sapiens, UniProt O75360 56-141, R99H) (O75360 56-141 R99H): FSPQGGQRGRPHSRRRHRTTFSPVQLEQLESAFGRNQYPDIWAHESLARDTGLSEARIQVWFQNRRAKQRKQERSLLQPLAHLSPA
# Sequence of HOXA4 (Homo sapiens, UniProt Q00056 201-287, W262F) (Q00056 201-287 W262F): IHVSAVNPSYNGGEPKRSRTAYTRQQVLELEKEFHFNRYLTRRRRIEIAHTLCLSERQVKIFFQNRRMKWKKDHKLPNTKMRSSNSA
# Sequence of HOXA4 (Homo sapiens, UniProt Q00056 201-287, W262R) (Q00056 201-287 W262R): as the sequence (Q00056 201-287 W262F) above, with F62R counted along it
# Sequence of HOXA4 (Homo sapiens, UniProt Q00056 201-287) (Q00056 201-287): as the sequence (Q00056 201-287 W262F) above, with F62W counted along it
# Sequence of PROP1 (Homo sapiens, UniProt O75360 56-141, F88S) (O75360 56-141 F88S): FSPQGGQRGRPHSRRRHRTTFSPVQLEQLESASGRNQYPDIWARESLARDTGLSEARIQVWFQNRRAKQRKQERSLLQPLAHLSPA
# Sequence of PROP1 (Homo sapiens, UniProt O75360 56-141) (O75360 56-141): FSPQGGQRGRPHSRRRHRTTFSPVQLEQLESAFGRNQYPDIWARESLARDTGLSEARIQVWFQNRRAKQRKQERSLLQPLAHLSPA
# Sequence of HOXA7 (Homo sapiens, UniProt P31268 116-202) (P31268 116-202): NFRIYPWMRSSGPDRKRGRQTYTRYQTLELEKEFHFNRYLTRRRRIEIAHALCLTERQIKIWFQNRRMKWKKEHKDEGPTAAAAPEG
# Sequence of HOXA7 (Homo sapiens, UniProt P31268 116-202, W177C) (P31268 116-202 W177C): as the sequence (P31268 116-202) above, with W62C counted along it
# Sequence of HOXA4 (Homo sapiens, UniProt Q00056 201-287, R217L) (Q00056 201-287 R217L): as the sequence (Q00056 201-287 W262F) above, with R17L, F62W counted along it
# Sequence of ALX3 (Homo sapiens, UniProt O95076 139-225, L168Q) (O95076 139-225 L168Q): as the sequence (O95076 139-225) above, with L30Q counted along it
# Sequence of HOXC10 (Homo sapiens, UniProt Q9NYD6 254-340) (Q9NYD6 254-340): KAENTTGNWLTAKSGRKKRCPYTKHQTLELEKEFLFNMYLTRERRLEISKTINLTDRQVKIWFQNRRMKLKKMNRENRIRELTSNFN
# Sequence of ALX3 (Homo sapiens, UniProt O95076 139-225, L168V) (O95076 139-225 L168V): as the sequence (O95076 139-225) above, with L30V counted along it
# Sequence of HOXC10 (Homo sapiens, UniProt Q9NYD6 254-340, K271E) (Q9NYD6 254-340 K271E): as the sequence (Q9NYD6 254-340) above, with K18E counted along it
sequence,measurement,setting,value
GTCCGGAC,binding signal,PROP1 [1],"6.74 upbm affinity estimate (log intensity, higher = more binding, comparable within an allelic series)"
same,binding signal,PROP1 [2],"6.64 upbm affinity estimate (log intensity, higher = more binding, comparable within an allelic series)"
same,binding signal,PROP1 [3],"6.7 upbm affinity estimate (log intensity, higher = more binding, comparable within an allelic series)"
CGTCGCGC,binding signal,ALX3 [4],"7.7 upbm affinity estimate (log intensity, higher = more binding, comparable within an allelic series)"
same,binding signal,ALX3 [5],"7.79 upbm affinity estimate (log intensity, higher = more binding, comparable within an allelic series)"
same,binding signal,ALX3 [6],"7.7 upbm affinity estimate (log intensity, higher = more binding, comparable within an allelic series)"
CGGCCACC,binding signal,HOXA7 [7],"8.41 upbm affinity estimate (log intensity, higher = more binding, comparable within an allelic series)"
same,binding signal,HOXA7 [8],"8.25 upbm affinity estimate (log intensity, higher = more binding, comparable within an allelic series)"
CAGCGCCG,binding signal,HOXC10 [9],"9.95 upbm affinity estimate (log intensity, higher = more binding, comparable within an allelic series)"
same,binding signal,NKX2-6 [10],"9.39 upbm affinity estimate (log intensity, higher = more binding, comparable within an allelic series)"
same,binding signal,HOXC10 [11],"9.93 upbm affinity estimate (log intensity, higher = more binding, comparable within an allelic series)"
CCCAGCCG,binding signal,HOXA4 [12],"9.73 upbm affinity estimate (log intensity, higher = more binding, comparable within an allelic series)"
same,binding signal,HOXA7 [7],"8.28 upbm affinity estimate (log intensity, higher = more binding, comparable within an allelic series)"
same,binding signal,HOXA4 [13],"9.56 upbm affinity estimate (log intensity, higher = more binding, comparable within an allelic series)"
same,binding signal,HOXA4 [14],"9.64 upbm affinity estimate (log intensity, higher = more binding, comparable within an allelic series)"
same,binding signal,HOXA7 [8],"8.32 upbm affinity estimate (log intensity, higher = more binding, comparable within an allelic series)"
same,binding signal,HOXA4 [15],"9.72 upbm affinity estimate (log intensity, higher = more binding, comparable within an allelic series)"
GGGGGGAC,binding signal,PROP1 [1],"6.32 upbm affinity estimate (log intensity, higher = more binding, comparable within an allelic series)"
same,binding signal,PROP1 [2],"6.19 upbm affinity estimate (log intensity, higher = more binding, comparable within an allelic series)"
same,binding signal,PROP1 [3],"5.57 upbm affinity estimate (log intensity, higher = more binding, comparable within an allelic series)"
AGCGCAGG,binding signal,HOXA7 [7],"8.41 upbm affinity estimate (log intensity, higher = more binding, comparable within an allelic series)"
same,binding signal,HOXA7 [8],"8.31 upbm affinity estimate (log intensity, higher = more binding, comparable within an allelic series)"
CCCGGGAC,binding signal,NKX2-6 [10],"9.29 upbm affinity estimate (log intensity, higher = more binding, comparable within an allelic series)"
AGGCGCCC,binding signal,ALX3 [4],"7.55 upbm affinity estimate (log intensity, higher = more binding, comparable within an allelic series)"
same,binding signal,ALX3 [5],"7.7 upbm affinity estimate (log intensity, higher = more binding, comparable within an allelic series)"
same,binding signal,ALX3 [6],"7.59 upbm affinity estimate (log intensity, higher = more binding, comparable within an allelic series)"
GTATCATA,binding signal,HOXA4 [12],"10.3 upbm affinity estimate (log intensity, higher = more binding, comparable within an allelic series)"
same,binding signal,HOXA4 [13],"10.6 upbm affinity estimate (log intensity, higher = more binding, comparable within an allelic series)"
same,binding signal,HOXA4 [14],"11 upbm affinity estimate (log intensity, higher = more binding, comparable within an allelic series)"
CCCCGGGG,binding signal,HOXC10 [9],"9.9 upbm affinity estimate (log intensity, higher = more binding, comparable within an allelic series)"
same,binding signal,NKX2-6 [16],"9.57 upbm affinity estimate (log intensity, higher = more binding, comparable within an allelic series)"
same,binding signal,HOXC10 [11],"9.91 upbm affinity estimate (log intensity, higher = more binding, comparable within an allelic series)"
same,binding signal,NKX2-6 [17],"9.2 upbm affinity estimate (log intensity, higher = more binding, comparable within an allelic series)"
GGGGGCCA,binding signal,HOXA4 [12],"9.65 upbm affinity estimate (log intensity, higher = more binding, comparable within an allelic series)"
same,binding signal,HOXA4 [13],"9.62 upbm affinity estimate (log intensity, higher = more binding, comparable within an allelic series)"
same,binding signal,HOXA4 [14],"9.83 upbm affinity estimate (log intensity, higher = more binding, comparable within an allelic series)"
same,binding signal,HOXA4 [15],"9.79 upbm affinity estimate (log intensity, higher = more binding, comparable within an allelic series)"
CCGGGCGC,binding signal,HOXA4 [12],"9.61 upbm affinity estimate (log intensity, higher = more binding, comparable within an allelic series)"
same,binding signal,HOXA4 [13],"9.64 upbm affinity estimate (log intensity, higher = more binding, comparable within an allelic series)"
same,binding signal,HOXA4 [14],"9.56 upbm affinity estimate (log intensity, higher = more binding, comparable within an allelic series)"
same,binding signal,HOXA4 [15],"9.82 upbm affinity estimate (log intensity, higher = more binding, comparable within an allelic series)"
CATGATCA,binding signal,ALX3 [4],"9.26 upbm affinity estimate (log intensity, higher = more binding, comparable within an allelic series)"
CCGCCAGC,binding signal,NKX2-6 [16],"8.92 upbm affinity estimate (log intensity, higher = more binding, comparable within an allelic series)"
same,binding signal,NKX2-6 [17],"9.24 upbm affinity estimate (log intensity, higher = more binding, comparable within an allelic series)"
AGCTCCGC,binding signal,NKX2-6 [16],"9.07 upbm affinity estimate (log intensity, higher = more binding, comparable within an allelic series)"
same,binding signal,NKX2-6 [17],"9.27 upbm affinity estimate (log intensity, higher = more binding, comparable within an allelic series)"
CGCAGCGC,binding signal,PROP1 [1],"6.83 upbm affinity estimate (log intensity, higher = more binding, comparable within an allelic series)"
same,binding signal,PROP1 [2],"6.82 upbm affinity estimate (log intensity, higher = more binding, comparable within an allelic series)"
same,binding signal,PROP1 [3],"6.74 upbm affinity estimate (log intensity, higher = more binding, comparable within an allelic series)"
